# Data: the supplement of paper PMC3334620
# In all, about 33,000 sequences were measured (“E-score (-0.5 to 0.5)”: median about -0.016, highest 2% from about 0.3 on). Only a selection was taken, and the highest values are over-represented in it overall.
# Molecular target: T1, Yer184c (UniProt P39961)
# T1 sequence: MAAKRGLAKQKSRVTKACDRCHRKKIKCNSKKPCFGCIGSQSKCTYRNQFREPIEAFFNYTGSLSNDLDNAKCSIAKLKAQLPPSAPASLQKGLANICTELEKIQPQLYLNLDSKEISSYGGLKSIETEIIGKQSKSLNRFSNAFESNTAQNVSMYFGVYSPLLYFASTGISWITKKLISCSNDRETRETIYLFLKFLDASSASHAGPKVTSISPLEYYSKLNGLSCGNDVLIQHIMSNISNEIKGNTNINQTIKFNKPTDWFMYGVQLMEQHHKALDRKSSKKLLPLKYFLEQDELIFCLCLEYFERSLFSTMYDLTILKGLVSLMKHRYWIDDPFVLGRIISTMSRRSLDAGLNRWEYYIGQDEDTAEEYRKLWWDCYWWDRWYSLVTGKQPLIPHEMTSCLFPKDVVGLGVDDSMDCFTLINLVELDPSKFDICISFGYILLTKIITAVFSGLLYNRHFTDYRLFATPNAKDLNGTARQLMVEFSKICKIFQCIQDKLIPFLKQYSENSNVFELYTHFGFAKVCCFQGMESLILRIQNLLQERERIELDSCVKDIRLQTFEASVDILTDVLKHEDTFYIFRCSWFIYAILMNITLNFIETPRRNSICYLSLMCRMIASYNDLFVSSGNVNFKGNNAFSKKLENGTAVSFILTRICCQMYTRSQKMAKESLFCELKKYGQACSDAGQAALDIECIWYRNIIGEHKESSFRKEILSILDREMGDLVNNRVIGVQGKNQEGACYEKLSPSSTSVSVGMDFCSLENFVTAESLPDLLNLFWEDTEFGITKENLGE
# Assay: PBM E-score (8-mer binding enrichment) (E-score (-0.5 to 0.5)); higher = stronger / more preferred TF binding
# Conditions: protein concentration: 100 nM; construct: GST-full length
# Experimental: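 Universal 'all 10-mer' protein binding microarrays (Agilent AMADID 015681) probed with GST-tagged S. cerevisiae TFs (full-length or DBD) made by in vitro transcription/translation (PURExpress), about 100-200 nM. Bound TF was detected with fluorescent anti-GST. Each ungapped 8-mer (which stands for itself and its reverse complement) is scored by the PBM enrichment score (E-score), a modified Wilcoxon-Mann-Whitney statistic from -0.5 to +0.5, computed with the Universal PBM Analysis Suite. Scale: above 0.35 generally sequence-specific binding.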
row,Sequence,PBM E-score
1,CGGAGCCC,-0.177
2,ATCTCCAG,-0.0032
3,GGCCCGGA,0.301
4,GGGTTAGA,-0.134
5,AGGAATCA,0.078
6,AGCCATCG,-0.189
7,GTGCCGTA,0.16
8,ATTTGATG,0.115
9,GACGCTTA,-0.148
10,CCGCGGAG,0.333
11,ACCGCTCG,-0.135
12,ATCTCGGC,0.37
13,CGGAACGA,0.306
14,CCAGACCC,-0.262
15,ATATCTTG,0.0464
16,CAAAGATC,0.154
17,CAGTCTTA,-0.0806
18,ATTTCCGA,0.359
19,ATACTGCG,-0.0752
20,ACTCTCGA,-0.0924
21,GCGGAACC,0.268
22,ACGTCGCT,-0.239
23,ATGCTATG,-0.117
24,CCGGTTGC,0.355
25,TACTCCGA,0.262

row,Sequence,PBM E-score
1,AGTTCCGG,0.374
2,ATTTCGGC,0.373
3,AGTACTAG,0.0969
4,GTTTCGGA,0.304
5,CCTCGGTA,-0.0209
6,CACCGGAA,0.368
7,AGTTCCGA,0.313
8,ACGGTTGA,-0.0221
9,CAGAGGGG,-0.286
10,GCGGATTA,0.0175
11,CGGCTTCC,0.198
12,GCCGAGCA,0.186
13,CCGGCTAG,0.277
14,GCATTCCC,-0.182
15,AATTATCA,0.221
16,ATCCGGGA,0.258
17,CTCGGCTC,0.237
18,CAGAGCAA,0.108
19,CGGCGGTA,0.348
20,ATATATCA,0.115
21,CACCGAGC,0.231
22,AGATGGGA,-0.194
23,CGTCAACC,-0.137
24,CGATCGGA,0.142
25,ATCCGTAC,0.195

row,Sequence,PBM E-score
1,CCAACGTA,-0.105
2,ATGTCCGG,0.373
3,GAAGAGTA,0.113
4,CATAAAAA,0.252
5,CAACCGCA,0.0386
6,ATCCTTGA,0.0411
7,AATACCCG,0.104
8,CTCAGTAA,-0.0129
9,AGTCCGGG,0.212
10,TGGCTAAA,0.0133
11,GTACGGAA,0.28
12,GCCGCGGA,0.386
13,GGCCAACA,-0.0401
14,GTTTCGTA,0.274
15,CCCATTCC,-0.258
16,GAAGTAAC,0.0995
17,AGGACAAC,0.0373
18,CACCCGGG,0.189
19,ATCGCAGA,-0.132
20,GATCCGAA,0.375
21,GTTGGTTA,-0.0114
22,CGTGCGTC,0.0693
23,CGCGTAGC,-0.0173
24,AGCTACCT,-0.0785
25,AGCCGGTA,0.306

row,Sequence,PBM E-score
1,AAATTCCC,-0.0964
2,ACCACACG,-0.164
3,ACGCGCAA,0.156
4,CTTAGCAA,0.0294
5,AAGAGCAA,-0.0457
6,ATTGTTCC,0.267
7,GGTACTAA,-0.00623
8,CAGGAACG,-0.0846
9,TTCCGAAA,0.37
10,AGCCGACT,-0.00308
11,GCTCAAGC,-0.0698
12,CGCTATGA,-0.0231
13,GGTGGGAC,-0.349
14,AATTTTCG,0.092
15,CCCGGAGA,0.222
16,TCGGACAA,0.378
17,CGGCCCCA,-0.282
18,GAACGGAA,0.267
19,GGCCGGAC,0.294
20,GCTCGGAA,0.334
21,CTTATAAA,0.174
22,AAAGCCGT,0.262
23,ATTCGCCA,0.0246
24,GCTCAAAA,0.199
25,CAACTACC,-0.0226

row,Sequence,PBM E-score
1,AGCCGTAT,0.214
2,AATTGCGC,0.16
3,CTCCGGGC,0.0789
4,CAGTAAAG,-0.177
5,AGTAGCAT,-0.0361
6,ACGCCGGC,0.423
7,CCACTAAA,-0.0267
8,AGCCCGGA,0.314
9,ATTGCGTC,-0.0563
10,GGGCAAGA,0.106
11,GGCTATCA,0.131
12,GGATCCGA,0.242
13,CCCGGAAC,0.298
14,AGCGGTGC,-0.168
15,ATAGAGGG,-0.135
16,GATTAAAA,0.296
17,AGGGACTG,-0.316
18,CGACCACA,-0.136
19,ACACAGGT,-0.289
20,AACCGGAA,0.34
21,CCGGACCC,0.235
22,CAACTAGC,0.0974
23,TCGCGGAA,0.137
24,CCGCGGTC,0.205
25,AGCCGAGA,0.326

row,Sequence,PBM E-score
1,CCGAGCAG,0.17
2,CCGGTTTC,0.244
3,CTCCGGAA,0.402
4,GTCTCCGA,0.243
5,GCCGAAGC,0.246
6,ACCTCCGG,0.357
7,CCTGTCAG,-0.101
8,CTATCGGA,0.319
9,AACCTATT,-0.139
10,ATCCTTGC,-0.0624
11,ACCTCCGT,0.107
12,CATAATTA,0.233
13,ACACTGCT,-0.244
14,ATACTCCG,0.321
15,ACTCCGAA,0.241
16,AACGCGGA,0.178
17,AGGCATTA,-0.187
18,CCCACGAC,-0.199
19,AACCAACG,-0.0237
20,AATCCGTA,0.0372
21,GGAAAAAC,0.124
22,ACCGGACG,0.305
23,ACCGGCAA,0.222
24,CCGATTCC,0.164
25,ACGAATTC,0.113

row,Sequence,PBM E-score
1,GCCGCTCA,-0.0363
2,GCTATCCC,-0.16
3,AAACAATA,0.282
4,AGGAGCGA,-0.0501
5,AGGGACCG,-0.165
6,GAAGGGGA,-0.201
7,AACGCCTG,-0.104
8,AATTAATT,0.0189
9,CGATCCGA,0.305
10,AAGCTAAT,0.162
11,GAATTATA,0.193
12,CCCGGTAA,0.221
13,AGTCCGAT,0.19
14,GGACCGAA,0.353
15,AAACTCGA,0.0301
16,ACTCTCGC,-0.169
17,GCCGGCCA,0.348
18,ATTGGCCA,-0.148
19,GAGCCGAC,0.0364
20,ACTGGCAA,-0.0748
21,ACCGCGGC,0.344
22,GCTTGTCC,0.114
